Experimental findings from PubChem BioAssay AID493200 (National Center for Advancing Translational Sciences (NCATS), 2011) are described below.

Structures are written as SMILES. Results filed as inconclusive are left out. Calls of active or inactive are those of the source. The call rests on the fitted dose curve; in most records, active means well fitted activation curve with a large enough effect; inconclusive means small, poorly fitted or top-dose-only effect; inactive means no such curve, though single readings can be large or run the other way.
Potency means the concentration at half of the fitted maximal effect.

The nature of this test: qHTS Assay for Rab9 Promoter Activators: Initial hit validation from the primary screen. On activation: % of control where 0% means no effect. To be noted: Huh7 Rab9 promoter luciferase reporter, 24 h; series mostly up to 46.1 µM; activation: at the top concentration. In a few lines: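 Luciferase signal, read 10 min after Amplite reagent, reports Rab9 promoter activation. Compounds in DMSO were applied for 24 h at 37C to Rab9-luciferase Huh7 cells, pre-incubated 2 h in reduced-serum medium with 10% FBS.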
(Quantitative high-throughput screening tests each substance at several concentrations.)
As to `CCN(C(=O)COC(=O)c1ccc(C=O)cc1)c1c(N)n(Cc2ccccc2)c(=O)[nH]c1=O`, the “activation” value was -4.81% (inactive).

Regarding `Brc1ccccc1-c1nnc(CSc2nnc3sc4ccccc4n23)o1`, the “activation” value is 11.5% (inactive). Regarding `O=C(COC(=O)c1ccc(-c2nnc(-c3ccccc3)o2)cc1)c1ccccc1`, the Potency was 0.396 µM (active).

For the compound `Cc1ccc(CNC(=O)Nc2ccc(C)cc2)cc1`, the Potency was 19.9 µM (active). Regarding `CC(Sc1nnc(C(F)(F)F)n1C)C(=O)Nc1ccc(S(N)(=O)=O)cc1` (stereo not given), the “activation” value was 0.495% (inactive). In the case of `CC1CN(C(=O)c2ccncc2)CC(C)O1` (stereo not given), the “activation” value is -3.44% (inactive).

Regarding `COc1ccc(NC(=S)NNC(=O)c2cccs2)cc1`, the Potency is 31.5 µM (active). In the case of `COc1ccc(NC(=O)CSc2ccc([N+](=O)[O-])cc2)cc1S(=O)(=O)N1CCOCC1`, the “activation” value is -11.1% (inactive). As for `CCCc1cc(C(=O)Nc2ccccc2SC)no1`, the Potency was 25 µM (active). As for `COc1ccc(C)cc1N(C(=O)CNC(=O)c1ccco1)C(C(=O)NC1CCCC1)c1cccnc1` (stereo not given), the “activation” value is -0.431% (inactive). Regarding `COc1ccc(/C=C\c2onc(C)c2S(=O)(=O)N2CCC(C(=O)NCCC(C)C)CC2)cc1`, the “activation” value was -9.91% (inactive). On the same count and under the same terms, the figure for `C=CCn1c(C)nnc1SCC(=O)Nc1nccs1` is 1.83% (inactive).

As to `Cc1nc(-c2ccccn2)sc1C(=O)Nc1ccc(F)cc1F`, the Potency is 9.96 µM (active). Same read-out and setting: next, `CCOCC(=O)Nc1c(C(=O)Nc2ccc3c(c2)OCCO3)oc2ccccc12`: 0.628 µM (active). With `COc1ccc(S(=O)(=O)N2CCCC(C(=O)NCc3ccncc3)C2)cc1Cl` (stereo not given), the “activation” value is -11.2% (inactive). In the case of `COc1ccc(-c2csc(Nc3ncccn3)n2)cc1C`, the Potency is 0.281 µM (active). In the case of `COC(=O)c1sccc1NC(=S)OC`, the “activation” value was -1.18% (inactive). Still for that read-out and setting: the figure for `COc1ccccc1CNC(=O)COc1ccc(C)cc1` is -5.69% (inactive). For `O=C(NC(=S)Nc1ccc(CN2CCCCC2)cc1)c1cc2ccccc2o1`, the “activation” value is 5.55% (inactive). Still for that read-out and setting: the figure for `COc1ccccc1NC(=S)NCc1ccc(Cl)cc1` is -1.84% (inactive). For `COC(=O)c1ccc(NC(=O)c2ccc3nc(C)sc3c2)cc1`, the Potency is 0.56 µM (active). Consider `Fc1ccc(-c2nc3nc4ccccc4nc3n2Cc2ccco2)cc1`, for which the “activation” value was 12% (inactive). In the case of `O=C(CCCN1C(=O)C(c2ccccc2)Oc2cccnc21)Nc1ccccc1Cl` (stereo not given), the “activation” value was -7.99% (inactive). The same measure, in the same setting: the figure for `CC(=O)Nc1ccc(NC(=O)COc2ncnc3ccccc23)cc1` is 4% (inactive). In the case of `Cn1c(CCN2CCN(c3ccccc3)CC2)nc2cc(NC(=O)c3ccco3)ccc21`, the “activation” value was -5.18% (inactive). Consider `CCC(=O)N1c2ccccc2NC2=C(C(=O)CCC2)C1c1ccc(N(C)C)cc1` (stereo not given), for which the “activation” value was -5.08% (inactive).

As to `Cc1ccc(C(=O)Nc2nnc(S(=O)(=O)N3CCOCC3)s2)cc1`, the “activation” value was 9.51% (inactive). For the compound `Nc1ccccc1C(=O)N/N=C1/C2CN3CCN(C2)CC1(Cc1ccccc1)C3`, the “activation” value is 1.41% (inactive).

With `Cc1nc2sc(C(=O)OC(C)C)c(N)c2c(C)c1C`, the Potency was 15.8 µM (active). For `COc1ccc(-n2c(N)c(C(=O)NCc3ccco3)sc2=S)cc1`, the “activation” value was 2.44% (inactive). The same measure, in the same setting: next, `CCCCn1c(Nc2ccc(OC)cc2)nc2ccccc21`: 5.74% (inactive); `CCCOC(=O)Cn1cnc2scc(-c3ccc(OC)cc3)c2c1=O`: -8.76% (inactive); `Cc1noc(/C=C/N(C)C)c1S(=O)(=O)N1CCCC(C(=O)N2CCCCC2)C1` (stereo not given): -1.37% (inactive). For the compound `Cc1ccc(C(=O)Nc2ccc(N3CCN(C)CC3)nc2)cc1`, the Potency was 25 µM (active). With `CCN(Cc1nc2cc(Cl)ccc2c(=O)[nH]1)C(=O)C1CC(=O)N(c2cccc3ccccc23)C1` (stereo not given), the “activation” value was -7.08% (inactive).
